Where a chain is given by its changes, count along the chain named. Whole data set: some 5,800 sequences, median “enrichment r” near 0.68, cut for the highest 2% near 11. The sample holds the highest values, similar sequences and a random draw of the others, so the mix is not that of the screen.
T1: UNK ZnF1-6 (called full-length) (human, UniProt Q9C0B0 30-357)
T1 sequence: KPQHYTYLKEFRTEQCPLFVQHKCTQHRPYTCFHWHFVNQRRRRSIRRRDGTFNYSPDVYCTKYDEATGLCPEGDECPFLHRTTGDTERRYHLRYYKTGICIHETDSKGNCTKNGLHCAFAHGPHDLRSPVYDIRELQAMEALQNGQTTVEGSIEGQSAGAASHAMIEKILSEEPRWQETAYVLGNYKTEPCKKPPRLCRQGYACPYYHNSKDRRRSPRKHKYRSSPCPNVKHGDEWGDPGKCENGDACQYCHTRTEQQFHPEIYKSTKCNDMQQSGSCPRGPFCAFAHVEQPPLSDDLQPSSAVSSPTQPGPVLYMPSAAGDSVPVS

B1: chr17:32711987:32712195:-|CDS|ENSG00000176658|control|control|control (ssRNA)
RNA: GGGAGUUCUACAGUCCGACGAUCUCCUUCAGACAAAGAGGCUGUCAAGAAACUAAUUGAACGGUGUGGUUUUCAGGAUGAUGUAGCUUAUGGGAAGACCAAAAUUUUCAUUCGAACACCCCGAACAUUGUUUACCUUGGAAGACAACAGAGGAUUGAGCAUCA
B2: chr12:293013:293114:-|CDS|ENSG00000073614|unk|FALSE|bound_elsewhere (ssRNA)
RNA: GGGAGUUCUACAGUCCGACGAUCACUAAAAGUGAAAGGAAAGGACUCUUCAGAGAAGAAACGGAAACGGAAGCUAGAAAAGGUAGAGCAACUUUUUGGAGAAGGAAAACAGAAGUCCAAGGAGUUAAAGAAAAUGGACAAACCCAACAGAGGAUUGAGCAUCA
B3: chr1:228098150:228098251:+|3pUTR|ENSG00000143761|msi1_unk|total|mutant (ssRNA)
RNA: GGGAGUUCUACAGUCCGACGAUCGCACCGUGCUGUAAAUGUGGCAGACGCAGCCUGCGGCCAGGCUUUUUAUUUAAUGUAAACCGUUUUUGUUUCCAAUGAGGCAGUUUCUGGUACUCCUAUGCAAUAUUACUCAGCUUUUUUCAACAGAGGAUUGAGCAUCA
B4: chr7:50445662:50445763:-|CDS|ENSG00000132436|msi1|FALSE|unique (ssRNA)
RNA: GGGAGUUCUACAGUCCGACGAUCGUUAUCUCAACGGGGAGAUGGUGAGCAUGAAUCUUCUAGAAGGAUAAAAACAGAAUUUUUAGUUCAAUUAGAUGGAGCAACAACAUCUUCUGAAGAUCGUAUCCUAGUGGUGGGAGCAACCAACAGAGGAUUGAGCAUCA
B5: ENSG00000120802:stop:overlap|stop_codon|ENSG00000120802|stop_codon|NA|stop_codon (ssRNA)
RNA: GGGAGUUCUACAGUCCGACGAUCGUGGAACAUUAUUUGGAGGAGAAGUAUGCAAAGUAAUUAAAAAGCGUGGAAAUAAACACUAGUAAAAUUAAGGACAAAAAGACAUCUAUCUUAUCUUUCAGGUACUUUAUGCCAACAUUUCAACAGAGGAUUGAGCAUCA
B6: chr6:119178661:119178762:-|3pUTR|ENSG00000111885|msi1|FALSE|unique (ssRNA)
RNA: GGGAGUUCUACAGUCCGACGAUCGAAAGAAGCUUUGCCAAUUUUACUUAUUCGUGAUCAAUCAAGGAAAAUCUAAUAAAUUUUAGGCCAAAUAAGAAUAUAGCAUAUUUAGUAUGGUUAUAGUCAACACAGAGAUCACAACUUCAACAGAGGAUUGAGCAUCA
B7: chr12:123662440:123662541:+|3pUTR|ENSG00000111358|unk|FALSE|unique (ssRNA)
RNA: GGGAGUUCUACAGUCCGACGAUCAAUGGAAAUCACAAUUUUAAGUCUAGGAAAUAAAGUAUUAUAUAUACUUUCAAACAAGCUAGCAAGGCUUUUAUUAUUACUUUUUUAUUUGAAAUAUCUUAUAUAUUUGGUUAGUUCUGUCAACAGAGGAUUGAGCAUCA
B8: ENSG00000198589:be:win_8701|3pUTR|ENSG00000198589|bound_else_gene|NA|bound_elsewhere_windowed (ssRNA)
RNA: GGGAGUUCUACAGUCCGACGAUCUGUAGUCUUUGCUUGACUUUUUUGGGGGGGAUUAGCAAAGCAGAAAACUGGCUGCUGGGUUCUGUAGUUUUAAAAAAUCUAUAUUUUUAGUCAUAAUGAGAAGUCUAUUUUCACCAAUUACAACAGAGGAUUGAGCAUCA
B9: chr3:121431430:121432303:-|three_prime_utr|ENSG00000051341|control|control|control (ssRNA)
RNA: GGGAGUUCUACAGUCCGACGAUCUGGAAAGAACAGAGAUUACCCUUUCACCUACCUCAGCAAAACAAACUUUCAAGUCUUGAUAGACUUAGCCUAGUAAUUUUAUAGUGAGAGUUUCAAACUAUAUAUCAGUGUCUAUAGCAUCAACAGAGGAUUGAGCAUCA
B10: chr11:22846921:22847509:-|three_prime_utr|ENSG00000255359|control|control|control (ssRNA)
RNA: GGGAGUUCUACAGUCCGACGAUCCUCCACCAUUUCGGAAAAAUAAACACAGUGCAAGUAUUUAAUAUCCAAGCUACAGGCUCUAGAAUUUUAUUAAAUGCCAUCUCUCACUACCAUAUUUUUCUUUCCUGUGGUAAACUUGAACAACAGAGGAUUGAGCAUCA
B11: chr21:43695798:43695899:+|3pUTR|ENSG00000160208|msi1|FALSE|unique (ssRNA)
RNA: GGGAGUUCUACAGUCCGACGAUCACAAUAUUUUGUAAAAUGAUGCUUCCCCCUUCUCCAUGGUCUAGUCAAUUUUGUACAAUUAGGUAUCUGACUUUACAAGUUUGUUAUCCUUUCUAAUUUUUACUGAACUGAAAGCACAAACAACAGAGGAUUGAGCAUCA
B12: chr17:81921741:81921842:-|3pUTR|ENSG00000197063|msi1|FALSE|unique (ssRNA)
RNA: GGGAGUUCUACAGUCCGACGAUCAAUUAUAUGUUUAAAAGUUAAAGAAAAAAGAGCUGCAGAGUAUUUAUAAAACUGUCUUUUAGAAAAAAAACAAGCAAGAAGACCAUUUGACCAUAUGAAUGGAAAAGGGAAGAAAGUAUACAACAGAGGAUUGAGCAUCA
B13: chr8:74853834:74853946:+|3pUTR|ENSG00000137558|unk|FALSE|unique (ssRNA)
RNA: GGGAGUUCUACAGUCCGACGAUCAAGUGCUUUUUUUUUUCUGAAUUAAUUAGGUAUUGGUAAAAUAUAUUUUUAAAUUUAGUUAGCUUUAUAAACACAAUUAGAAUUACAAUUAAUUAACAGAGGUAUAAUUGUCUCACUUUCCAACAGAGGAUUGAGCAUCA
B14: chr9:122240152:122240253:-|3pUTR|ENSG00000119446|msi1|FALSE|unique (ssRNA)
RNA: GGGAGUUCUACAGUCCGACGAUCCUUCUUGGAGUAUAGAAUUCACCAUUUUAUCCGUAAGUCUUCAAAGGAUUAUGGUGGACUAGAACUUACAUAGUGCAAAAUAGUCUUCUAUUUUUAAUAGGAACUUAGAAAAAACUUAGACAACAGAGGAUUGAGCAUCA
B15: chr4:150265445:150265561:-|3pUTR|ENSG00000198589|unk|FALSE|bound_elsewhere (ssRNA)
RNA: GGGAGUUCUACAGUCCGACGAUCGGAUUAGCAAAGCAGAAAACUGGCUGCUGGGUUCUGUAGUUUUAAAAAAUCUAUAUUUUUAGUCAUAAUGAGAAGUCUAUUUUCACCAAUUAUGGAAACAUACAGUGGAGCAAGUAAACCCAACAGAGGAUUGAGCAUCA
B16: chr4:150265445:150265561:-|3pUTR|ENSG00000198589|unk|total|mutant (ssRNA)
RNA: B15 RNA with U28C, A29C, U60C, A61C, U83C, A84C

Each binder was assayed against T1, UNK ZnF1-6 (called full-length) (assay: nsRBNS (natural sequence RNA bind-n-seq); RBNS binding buffer (assumed for nsRBNS): 25 mM Tris pH 7.5, 150 mM KCl, 3 mM MgCl2, 0.01% Triton X-100, 500 ug/ml BSA, 20 U/ml SUPERase-In, 4 C; UNK is unkempt and MSI1 is Musashi-1; names of the RNAs are library labels; protein concentration not given here; high values mean tight binding).

Binder | binding signal [enrichment R]
B1 | 0.434
B2 | 0.672
B3 | 0.896
B4 | 0.853
B5 | 1.07
B6 | 2.15
B7 | 12.5
B8 | 29
B9 | 8.5
B10 | 0.713
B11 | 1.9
B12 | 2.78
B13 | 171
B14 | 41.4
B15 | 2.4
B16 | 0.438
